# Results filed as inconclusive are left out. Values without a mark were called inactive. Activity calls are given as the source filed them. Calls follow the shape of the dose curve; as a rule, active = well fitted inhibition curve with a large enough effect in the repeat runs; inconclusive = weak or mixed curves; inactive = flat fitted curve, though single readings scatter.
# Experiment: qHTS assay to identify small molecule HDAC inhibitors (AID 1259364); also: nearly all actives have a fitted effect of over 45% in size; as to activity change, negative = inhibition: top concentration of the series differs between compounds
# Conditions: HCT-116 HDAC-Glo I/II luminescence, 2 h; series mostly up to 92.4 µM; activity change, negative = inhibition: at the top concentration
# Excerpt: U.S. Tox21 Program National Center for Advancing Translational Sciences [NCATS] NIH Chemical Genomics Center [NCGC] U.S. Environmental Protection Agency [EPA] National Institutes of Environmental Health Sciences [NIEHS] National Toxicology Program [NTP] U.S. Food and Drug Administration [FDA] Tox21 Assay Overview: Histone deacetylases (HDACs) are a group of epigenetic enzymes that regulate gene expression by histone deacetylation. HDACs are capable of introducing epigenetic modifications and such aberrations contribute to the onset and progression of several human diseases, thus making HDACs a popular therapeutic target. For identifying endogenous class I/II HDAC inhibitors a homogenous, luminogenic HDAC I/II cell based assay was used to measure the relative activity of class I and II HDACs from cells. Wild type HCT-116 cells were used to screen Tox21 libraries for identifying class I/II HDAC inhibitors.
# Tox21 Assay Protocol Summary: HCT-116 cells were dispensed at 1,500 per well in 5uL of culture medium into white solid bottom 1536-well plates (Greiner Bio-One, Monroe, NC) using a Multidrop Combi (Thermo Scientific, Waltham, MA) dispenser. The assay plates were incubated at 37 C and 5% CO2 for an overnight, and then 23nL of compounds dissolved in DMSO and positive control were transferred using a Pintool station (Wako, San Diego, CA). The assay plates were incubated at 37C and 5% CO2 for 2hr. After compound treatment, 4uL of HDAC-Glo reagent (Promega Corporation, Madison, WI) was added to each well of the assay plates using Flying Reagent Dispenser (FRD, Aurora Discovery, San Diego, CA) and incubated the assay plates at room temperature for 30min. The luminescence signal was quantified using a ViewLux plate reader (Perkin Elmer, Shelton, CT).
# % is scaled to controls: 0 for no effect and ±100 for the full control effect; potency is read from the fitted curve at half-maximal effect.
Compound,"activity change, negative = inhibition",Potency
O=S(=O)(O)c1ccccc1O,-0.866%,–
CO[Si](CCCNCCC[Si](OC)(OC)OC)(OC)OC,1.83%,–
OCC(O)[C@@H](O)[C@H](O)[C@H](O)CO[C@H]1O[C@H](CO)[C@@H](O)[C@H](O)[C@H]1O (stereo not given in full),0.77%,–
CC(CCO)CCCC(C)(C)O (stereo not given),1.65%,–
CC(C)c1cccc(C(C)C)c1N,0.636%,–
C=CCOCC(O)CS(=O)(=O)O (stereo not given),3.28%,–
CC(C)CCOC(=O)CC(C)C,9.09%,–
CCCCCCCCCCCCCCC,1.53%,–
COCc1ccc(COC)cc1,-0.558%,–
COc1cc(CCC(C)=O)ccc1O,0.809%,–
CCCC(=O)O[C@]1(C(=O)CCl)[C@@H](C)C[C@H]2[C@@H]3CCC4=CC(=O)C=C[C@]4(C)[C@@]3(F)C(=O)C[C@@]21C,-0.25% [at 42.5 µM],–
CCN(CC)C(=O)c1ccc(O)c(OC)c1,5.47% [at 42.5 µM],–
C(=C(c1ccccc1)c1ccccc1)c1ccccc1,-4.84%,–
N#CCc1ccccc1[N+](=O)[O-],8.09%,–
CCCCC1CCCCC(=O)O1 (stereo not given),9.65%,–
Cc1nccn1CC1CCc2c(c3ccccc3n2C)C1=O (stereo not given),0.403% [at 42.5 µM],–
CC(C)(C)N(CCO)CCO,1.14%,–
Nc1nc2c(ncn2CCC(CO)CO)c(=O)[nH]1,4.47% [at 42.5 µM],–
CC(C)=CC(=O)O,0.47%,–
c1cc(CN2CCCCC2)cc(OCCCNc2nc3ccccc3s2)c1,-9.75% [at 42.5 µM],–

Compound,"activity change, negative = inhibition",Potency
CC(C=O)Cc1ccc(C(C)C)cc1 (stereo not given),1.86%,–
CC(C)(C)C(=O)/C=C/c1ccc(Cl)cc1,-2.98%,–
CCC(=O)Nc1cccc(N)c1,-3.27%,–
COc1cccc(OC)c1,7%,–
COC(C(=O)O)c1ccccc1 (stereo not given),3.68%,–
Cc1nc(-c2ccc(OCC(C)C)c(C#N)c2)sc1C(=O)O,–,335 nM (active)
Nc1ncnc2c1ncn2Cc1c(F)cccc1Cl,1.05% [at 42.5 µM],–
O=C(O)/C=C/c1ccc(Cn2ccnc2)cc1,-13.4% [at 42.5 µM],–
CC(=O)O[C@H](CC(=O)[O-])C[N+](C)(C)C,2.06%,–
Nc1cc(N)cc(C(=O)O)c1,17.6%,–
CCC(C)OC(=O)N1CCCCC1CCO (stereo not given),1.16%,–
CCO[Si](C)(OCC)OCC,4.73%,–
CCn1c(=O)c2c(nc(/C=C/c3ccc(OC)c(OC)c3)n2C)n(CC)c1=O,1.88% [at 42.5 µM],–
NCC[C@H](O)C(=O)N[C@@H]1C[C@H](N)[C@@H](O[C@H]2O[C@H](CN)[C@@H](O)[C@H](O)[C@H]2O)[C@H](O)[C@H]1O[C@H]1O[C@H](CO)[C@@H](O)[C@H](N)[C@H]1O,5.91% [at 0.349 µM],–
COc1nc(C)nc(N)n1,-6.19%,–
C=CC(=O)OCCCCCC,3.18%,–
O=C(O)CCNC(=O)c1ccc(N=Nc2ccc(O)c(C(=O)O)c2)cc1,-14.7% [at 42.5 µM],–
CC/C=C\C#N,-2.6%,–
COc1cc(C)cc(O)c1,0.0289%,–
CO[Si](OC)(OC)OC,-0.183%,–

# — PubChem BioAssay (Tox21)
